Compound activity (PubChem BioAssay)
Only some compounds are listed: those with a hit (about 6.1% of all), similar ones and a draw of the others.
ERG Ets-DNA blk: ERG Ets/DNA interaction inhibition. P11308. AID 624246. Potency, µM (highest dose often 76.9 µM), for inactives: at the highest dose FP activity, negative = inhibition, most hits filed as inhibitors. 0.028% of 370,000 active. fluorescence polarization, His-ERG Ets domain / labelled DNA; active = well fitted inhibition curve with a large enough effect in the polarisation, with a control signal flat; inconclusive = small, poorly fitted or top-dose-only effect, or effect the other way, or a change in a side signal; inactive = no such curve, though single readings can be large or run the other way; the % refers to the polarisation;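 also: polarization taken with two DNA probes labelled with fluorescein and Texas red; potency is read from the fitted curve at half-maximal effect; % of control where 0% means no effect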
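His-tagged ERG Ets domain (1 uM in the protein solution; 300mM KCl, 50mM Tris-HCl, 1mM EDTA, 1mM DTT, pH 7.5) received compound, then a probe mix of 5 nM fluorescein-DNA and 100nM Texas-615-DNA. Fluorescence polarization was read for both dyes.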
D1 potentiator: enhances dopamine response at the human D1 receptor; AID 504651; HEK293 TREx D1 cells, calcium flux, dopamine EC20 potentiation; P21728; potentiation, % at 10 µM; 0.036% of 360,000 active; in the data active = potentiation above about 30%; also: 0% is about no effect
D1 antag: antagonists of human D1 dopamine receptor; HEK293 TREx D1 cells, calcium flux, dopamine EC80; active compounds read low; 3.2% of 360,000 active; AID 504652; activity change, negative = inhibition, % at 10 µM; in the data active = activity change below about -30%; also: % is scaled to controls: 0 for no effect and ±100 for the full control effect
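Using tetracycline-induced force-coupled D1 Hek293 cells and a calcium dye, signals were followed for 180 s after compound, then for 180 s after EC80 dopamine, to detect inhibitors.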
D3 ag: D3 dopamine receptor (human) agonism | max activation, % | AID 652048 | 0.58% of 410,000 active | D3R DiscoveRx beta-arrestin cells, luminescence, 90 min | P35462; in the data active = max activation above about 30%; also: 0% is about no effect
Target sequence (P35462 whole entry, looked up): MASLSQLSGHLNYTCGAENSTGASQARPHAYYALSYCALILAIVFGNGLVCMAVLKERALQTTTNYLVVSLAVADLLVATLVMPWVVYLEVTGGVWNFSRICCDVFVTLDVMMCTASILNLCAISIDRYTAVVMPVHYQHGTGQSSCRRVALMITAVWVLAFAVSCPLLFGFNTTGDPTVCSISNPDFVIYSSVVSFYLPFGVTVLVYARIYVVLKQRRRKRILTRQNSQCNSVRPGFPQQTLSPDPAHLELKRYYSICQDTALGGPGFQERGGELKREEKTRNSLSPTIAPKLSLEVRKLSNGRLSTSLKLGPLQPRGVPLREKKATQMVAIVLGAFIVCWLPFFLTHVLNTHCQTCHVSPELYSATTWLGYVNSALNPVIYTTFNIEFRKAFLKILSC
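Cells at 1500/well, incubated overnight, then treated with pinned compounds (dopamine as control) for 90 min at 37 degrees C. DiscoveRx reagent added for 30 - 60 minutes at room temperature; luminescence read.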
DRD3 antagonist: blocks the human D3 dopamine receptor; P35462; D3R cells, DiscoveRx beta-arrestin luminescence, antagonist mode; active compounds read low; max response, negative = inhibition, %; 2.5% of 360,000 active; AID 652054; in the data active = max response below about -50%; inconclusive = no clear call, values can overlap the other calls; also: % is scaled to controls: 0 for no effect and ±100 for the full control effect
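Cells expressing the human receptor were seeded at 1500 cells/well, incubated overnight at 37 degrees C in 5% CO2, then exposed to library compounds with dopamine controls for 90 minutes at 37 degrees C before luminescent detection.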
D1 ag: agonists of human D1 dopamine receptor. P21728. HEK293 T-REx D1 cells, calcium flux, agonist mode. activation, % at 2 µM. 1% of 360,000 active. AID 504660; in the data active = activation above about 30%; also: 0% is about no effect
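Tetracycline-induced HEK293 TREx D1 cells, force-coupled to calcium signalling, were dye-loaded with a no-wash calcium kit. Compound was pin-added after a 10 s baseline. Fluorescence was read kinetically at 1 cycle/s for 180 s, with calcium rises flagged as agonism.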
* hit, by the source's call; ? = inconclusive; / = not tested or not shown; ! = not confirmed by another sample.

SMILES | ERG Ets-DNA blk | D1 potentiator | D1 antag | D3 ag | DRD3 antagonist | D1 ag
CC(=O)c1ccc2c(c1)N(CCCN(C)C)c1ccccc1S2 | 8% | / | / | -96 | -108* | /
CC(C(=O)Nc1ccc(S(=O)(=O)N2CCCC2)cc1)N1CCc2ccccc2C1 (stereo not given) | 0% | -3 | -9 | -1 | ? | 3
Cc1cc(N2CCN(C)CC2)nc2ccc(NC(=S)NCCCN3CCc4ccccc4C3)cc12 | -6% | -4 | -7 | -20 | -84* | 3
COc1ccc(CC2(CO)CCN(C(C)COc3ccccc3)CC2)cc1 (stereo not given) | -4% | -3 | 0 | 18 | ? | 0
Cc1ccc(NC(=O)N2CCN(c3ccc(Cl)c(Cl)c3)CC2)cc1 | 7% | -3 | -30* | -6 | / | 16
O=C(CN1c2cccc3cccc(c23)S1(=O)=O)Nc1cccc(S(=O)(=O)N2CCOCC2)c1 | 1% | 1 | -3 | 3 | 1 | 18
Cc1ccccc1C(=O)N1CCN(c2ccc(NC(=O)c3cccnc3)cc2)CC1 | 3% | -11 | -19 | -5 | -29 | 1
CC(=O)Nc1cccc(C(=O)OCC(=O)c2ccc(S(=O)(=O)N3CCCCC3)cc2)c1 | -2% | -4 | -37* | -5 | 5 | 8
Cc1cccc(-c2nc3scc(CCNS(=O)(=O)c4c(C)noc4C)n3n2)c1 | -7% | -1 | / | -8 | / | 2
C=CCc1ccc(OCC(O)CN2CCN(c3ccccc3OC)CC2)c(OC)c1 (stereo not given) | 1% | -7 | -10 | -9 | -103* | 11
Cc1ccc(C)c(Nc2c([N+](=O)[O-])ccc3nonc23)c1 | 4% | 5 | 66 | 2 | 3 | 108*
COc1ccc(-n2c(SCC(=O)Nc3ccc(NC(C)=O)cc3)nc3c([nH]c4ccccc43)c2=O)cc1OC | -2% | -1 | 5 | 2 | 7 | 0
COc1ccc(N(CC(=O)NCCSc2ccccc2)S(C)(=O)=O)cc1 | -10% | -6 | 1 | 24 | -3 | -1
Cc1nonc1CN(C)C(=O)CC1C(=O)NCCN1Cc1ccccc1F (stereo not given) | 4% | -6 | 4 | 11 | 4 | 3
Cc1ccsc1/C=N/NC(=O)CO | ? | 5 | 7 | -9 | -18 | 4
Cc1ccc(NC(=S)N2CCC(N(C)CC3CCCO3)CC2)cc1 (stereo not given) | -5% | -4 | -40* | -9 | -1 | -1
CCCC(=O)Nc1ccc(Sc2ccc([N+](=O)[O-])cc2)cc1 | -1% | -8 | -28 | -2 | -15 | 7
O=C(CCNC(=O)C1CCN(S(=O)(=O)c2ccccc2)CC1)NCc1ccccn1 | 3% | -4 | 9 | 2 | 4 | 3
O=C(NCCC1=CCCCC1)c1ccc(Br)o1 | -4% | -7 | 6 | 1 | 19 | 0
O=C(NCC(c1ccco1)N1CCCCC1)c1ccc(NS(=O)(=O)c2ccc(F)cc2)cc1 (stereo not given) | 34% | -5 | -3 | -38 | -26 | 4
COc1ccc(CN2C(=O)c3oc4ccc(F)cc4c(=O)c3C2c2ccc(O)cc2)cc1 (stereo not given) | -11% | -3 | -36* | -10 | / | 1
COc1cccc(C=NCC(C)N=Cc2cccc(OC)c2O)c1O (stereo not given) | -4% | 6 | 12 | -10 | -103* | 0
CSc1ncccc1C(=O)OCC(=O)c1cc(C)n(CC2CCCO2)c1C (stereo not given) | -2% | -10 | -34* | 18 | 1 | 5
Fc1ccc(Cn2c(-c3cccc(Br)c3)nc3ccccc32)cc1 | 2% | -3 | / | 0 | / | 19
Cc1ccc(NC(=O)CN(C)C(=O)c2ccc(Sc3nncn3C)c([N+](=O)[O-])c2)cc1 | 8% | / | 15 | -5 | -4 | 4
SMILES | ERG Ets-DNA blk | D1 potentiator | D1 antag | D3 ag | DRD3 antagonist | D1 ag
O=C(c1cccc(C(=O)N2CCN(Cc3ccccc3)CC2)c1)N1CCN(Cc2ccccc2)CC1 | 1% | 1 | -22 | 2 | -15 | 4
Cn1cccc1/C=N/N1CCN(Cc2ccc(Cl)cc2)CC1 | -5% | 0 | 1 | -26 | -27 | 4
CCOC(=O)C(=O)N(C)c1c(CC)nc2c(OCCC3CCCCC3)cccn12 | / | / | / | -22 | -84* | /
Cc1ccc(C(=O)N[C@@H](C)CN2C3=NC[C@H](C)N3C[C@H]2Cc2ccc(O)cc2)cc1Br | / | -9 | -65* | / | / | 4
Cn1c(SCC(=O)NNC(=O)Nc2ccc(Cl)cc2)nnc1-c1ccccc1 | 4% | -1 | -2 | -11 | 1 | 1
O=C(Nc1ccccc1C(F)(F)F)c1ccc2oc(=O)c(S(=O)(=O)c3ccc(F)cc3)cc2c1 | 0% | -2 | -24 | -8 | / | 3
O=C(NCc1ccc(Cl)cc1)c1ccc2c(c1)NC(=O)C(CS(=O)(=O)Cc1ccc(F)cc1Cl)N2 (stereo not given) | -5% | 1 | 3 | -7 | / | 2
COc1cc(NC(=O)COc2ccc(Cl)cc2)ccc1-c1cc2ccccc2oc1=O | -8% | 0 | -41* | 8 | 10 | 2
COc1ccc(C(CNC(=O)c2ccccc2C)N2CCCC2)cc1 (stereo not given) | 0% | -2 | 5 | -34 | -85* | 1
COc1ccc(CN2CCNC(=O)C2CC(=O)NC2CCCCCC2)c(F)c1 (stereo not given) | -2% | -1 | -7 | -25 | -69* | 1
Cc1oc(-c2ccc(Cl)cc2)nc1CN1CCC(C(=O)N2CCc3ccccc3C2)CC1 | -1% | / | -17 | -12 | -70* | 14
O=C1c2ccccc2S(=O)(=O)N1CC(O)COc1ccc(Cl)cc1 (stereo not given) | -5% | -2 | -3 | -6 | -2 | 4
Cc1c(C(=O)Nc2ccncc2)oc2ccccc12 | -4% | -2 | 7 | 52* | 22 | 6
COc1ccc(S(=O)(=O)N(C)c2ccc(C(=O)Nc3cccnc3)cc2)cc1 | -5% | -2 | -33* | 3 | 5 | 3
Cc1ccc(N2C(=O)C3C4C=CC(CNC(=S)Nc5ccc(F)cc5)(O4)C3C2=O)cc1 (stereo not given) | 7% | -5 | -7 | 0 | -4 | 7
